This passage reports growth results from PubChem BioAssay (NCI).

About 83,000 compounds went through this panel and 20% of them were active in at least one assay; those are over-represented in the sample as a whole.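 A percent growth of 40 corresponds to 60% growth inhibition; 0 means no net growth; -100 means all cells died. Active threshold: below 10.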 Activity calls are given as the source filed them.

The subject of the first experiment is CAKI-1 renal. Kind of experiment: NCI-60 one-dose screen, 48 h (100 = growth as untreated, 0 = no growth, -100 = all killed). The settings on record: 10 µM unless noted.
As for `O=C(CSc1nc2ccc([N+](=O)[O-])cc2[nH]1)Nc1ccc([N+](=O)[O-])cc1`, the growth was 12.7% (inactive).

With `CC(C)(Sc1cc(C(C)(C)C)c(OC(=O)CCCC(=O)O)c(C(C)(C)C)c1)Sc1cc(C(C)(C)C)c(OC(=O)CCCC(=O)O)c(C(C)(C)C)c1`, the growth was 52.8% (inactive).

For `O=C(N(c1ccccc1)c1ccccc1)n1cc(I)c2nc(Cl)nc(Cl)c21`, the growth is 39.6% (inactive).

For the compound `NC(=O)CSc1oc(-c2ccccc2)nc1S(=O)(=O)c1ccc(Br)cc1`, the growth is 87.9% (inactive).

For `COc1ccc(/C=C/C(=O)c2cc3c(N)c(C(=O)Nc4cccc5ccccc45)sc3nc2C)cc1`, the growth was 48.6% (inactive).

For `Nc1ncnc2c1c(-c1cccc(Cl)c1)nn2CC(=O)N1CCOCC1`, the growth was 91.8% (inactive).

Consider `CC(=O)O[C@H]1CC2CCC3C(CC[C@@]4(C)C3C[C@H]([N+]3(C)CCCCC3)[C@@H]4OC(C)=O)[C@@]2(C)C[C@@H]1N1CCCCC1` (stereo partly drawn), for which the growth was 88.1% (inactive).

As for `c1ccc(Cn2cc3c(c2)-c2oncc2CC3)cc1`, the growth is 47% (inactive).

Another experiment relates to A498 renal. The description is as above. The settings on record: 10 µM unless noted.
With `O=C1C(Cl)=C(NCCCCCCNC2=C(Cl)C(=O)c3ccccc3C2=O)C(=O)c2ccccc21`, the growth is 72.9% (inactive).

For the compound `CCCC/C=C/[C@@H]1C[C@H]1CCO`, the growth was 102% (inactive).

Turning to `C=C(C)[C@@H]1CC[C@]2(CO)CC[C@]3(C)[C@H](CC[C@@H]4[C@@]5(C)CC[C@H](NCO)C(C)(C)[C@@H]5CC[C@]43C)[C@@H]12`, the growth was 79% (inactive).

For the compound `Cc1cccc(/C=C/c2c(C(=O)/C=C/c3ccccc3)c(C)nc3ccccc23)c1`, the growth is -38.2% (active).

As for `Cc1ccc(-c2nc(N3CCCNCC3)c3oc(-c4ccc(C)cc4)nc3n2)cc1`, the growth was 101% (inactive).

On to `Cc1sc2nc(NCCc3c[nH]c4ccc(Cl)cc34)[nH]c(=O)c2c1C`, for which the growth is 69.4% (inactive).

For the compound `COc1ccc(OC)c(Nc2nnc(-c3ccc(O)c(OC)c3)o2)c1`, the growth was 6.18% (active).

`COc1ccccc1NC(=O)N=Nc1c(O)[nH]c2ccccc12`: the growth is 90.7% (inactive).

Take `Nc1nc2ccccc2c2c1S(=O)(=O)c1ccc(Cl)cc1C2=O`: the growth is 56.9% (inactive).

Consider `Nc1n[nH]c2cccc(C#Cc3cccc(C(=O)Nc4cc(C(F)(F)F)cc(C(F)(F)F)c4)c3)c12`, for which the growth is 89.3% (inactive).

Turning to `CS(=O)(=O)Nc1cc(-c2ccc3ncnc(Nc4ccc5c(cnn5Cc5ccc(F)cc5)c4)c3c2)cnc1Cl`, the growth is -23.2% (active).

As to `Fc1cc2c(cc1Cl)N(c1ncnc3ccc(-c4ccc5n[nH]nc5c4)cc13)CC2`, the growth is -2.78% (active).

`CCN1C(=S)N(c2ccccc2)C2NC(=S)N(/N=C/C=C/c3ccccc3OC)C21` (stereo not drawn): the growth is 1.17% (active).

As for `O=c1c2cccc3c(N4CCCC4)ccc(c32)c2nc3ccccc3n12`, the growth is 38% (inactive).

On to `OB1OCc2cc(/C=C/c3cccc(C(F)(F)F)c3)ccc21`, for which the growth was 6.25% (active).

Take `O=C(/C=C/c1ccccc1)Nc1ncc(Cc2ccccc2Cl)s1`: the growth is -6.96% (active).

Regarding `CN(C)CCNC(=O)c1ccc(-c2nc3ccc4[nH]ncc4c3c3c2C2CCC3C2)cc1` (stereo not drawn), the growth was -20.9% (active).

Regarding `COC12C=C/C(=C(/C(=O)OCc3ccncc3)C(=O)CCCCCCCCC3(OC)C=C/C(=C(/C(=O)OCc4ccncc4)C(=O)CCCCCCCC1)O3)O2`, the growth is -87.6% (active).

For `O=C(/C=C/c1cccc(Cl)c1)c1cccc(OCCCOc2cccc(C(=O)/C=C/c3cccc(Cl)c3)c2)c1`, the growth was 102% (inactive).

Take `CCn1c(SCC(=O)N/N=C(\C)c2ccc(Cl)cc2)nc2c1c(=O)n(C)c(=O)n2C`: the growth is 91.3% (inactive).

`Cc1ccc(C[P+](c2ccccc2)(c2ccccc2)c2ccccc2)cc1`: the growth was 27.5% (inactive).

Turning to `Clc1ccc2c(NC3CCC(N4CCOCC4)CC3)ccnc2c1` (stereo not drawn), the growth was 75.5% (inactive).

As for `Cc1ccc(C2=Nc3c(N)ncnc3NC(c3cccc(Nc4ccnc5cc(C(F)(F)F)ccc45)c3)C2)cc1` (stereo not drawn), the growth was 47.8% (inactive).

Regarding `COc1ccc(-c2noc(C(=O)O)c2-c2cc(OC)c(OC)c(OC)c2)cc1`, the growth was 31.6% (inactive).

In the case of `CCOC(=O)c1nn(-c2ccc(S(N)(=O)=O)cc2)c2nc(C)cc(=O)n12`, the growth was 88.3% (inactive).

Turning to `CCSC(SCC)c1ccc(Cl)cc1`, the growth was 93.4% (inactive).

On to `CSc1nc2ccccc2cc1/C=C1/C=C(c2ccccc2)NC1=O`, for which the growth is 69.9% (inactive).

With `COC1/C=C/OC2(C)Oc3c(C)c(O)c4c(O)c(c(/C=N/Nc5ccc([N+](=O)[O-])cc5[N+](=O)[O-])c(O)c4c3C2=O)NC(=O)C(C)=C/C=C/C(C)C(O)C(C)C(O)C(C)C(OC(C)=O)C1C` (stereo not drawn), the growth was 96% (inactive).

As for `O=C1C(Cl)=C(Nc2ccc(S(=O)(=O)N3CCOCC3)cc2)C(=O)c2ccccc21`, the growth is 68.8% (inactive).

Take `c1csc(-c2ccc(CNc3c4ccccc4nc4ccccc34)cc2)c1`: the growth is -2.45% (active).

As to `Nc1ncc(-c2ccc3ncnc(Nc4cccc(Cl)c4)c3c2)cn1`, the growth is -9.82% (active).

With `CCOC(=O)C#Cc1c(C(=O)OCC)nnn1Cc1ccc([N+](=O)[O-])cc1`, the growth was 107% (inactive).

`O=C(CSc1nc2ccc([N+](=O)[O-])cc2[nH]1)Nc1ccc([N+](=O)[O-])cc1`: the growth was -6.66% (active).

In the case of `CC(C)(Sc1cc(C(C)(C)C)c(OC(=O)CCCC(=O)O)c(C(C)(C)C)c1)Sc1cc(C(C)(C)C)c(OC(=O)CCCC(=O)O)c(C(C)(C)C)c1`, the growth was 66.5% (inactive).

Turning to `O=C(N(c1ccccc1)c1ccccc1)n1cc(I)c2nc(Cl)nc(Cl)c21`, the growth was 67.9% (inactive).

As for `NC(=O)CSc1oc(-c2ccccc2)nc1S(=O)(=O)c1ccc(Br)cc1`, the growth is 61.4% (inactive).

Turning to `COc1ccc(/C=C/C(=O)c2cc3c(N)c(C(=O)Nc4cccc5ccccc45)sc3nc2C)cc1`, the growth is 44.2% (inactive).

In the case of `Nc1ncnc2c1c(-c1cccc(Cl)c1)nn2CC(=O)N1CCOCC1`, the growth was 118% (inactive).

As for `CC(=O)O[C@H]1CC2CCC3C(CC[C@@]4(C)C3C[C@H]([N+]3(C)CCCCC3)[C@@H]4OC(C)=O)[C@@]2(C)C[C@@H]1N1CCCCC1` (stereo partly drawn), the growth is 111% (inactive).

Consider `c1ccc(Cn2cc3c(c2)-c2oncc2CC3)cc1`, for which the growth was 44.6% (inactive).
